Screens as filed in PubChem.
Many of the other results were omitted from the sample, so hits are more common in it than they were.
LmPK inhibitor – LmPK (Leishmania mexicana) enzyme inhibition. 290,000 compounds, 0.37% hits. Q27686. Potency, µM (series often up to 57.5 µM), without a hit: top-dose activity change, negative = inhibition, most hits filed as inhibitors. purified LmPK, Kinase-Glo ATP luminescence, 1 h; note: potency is the fitted concentration of half-maximal effect; % is set by controls: 0 for no effect and ±100 for the full control effect
Target sequence (Q27686 whole entry, looked up): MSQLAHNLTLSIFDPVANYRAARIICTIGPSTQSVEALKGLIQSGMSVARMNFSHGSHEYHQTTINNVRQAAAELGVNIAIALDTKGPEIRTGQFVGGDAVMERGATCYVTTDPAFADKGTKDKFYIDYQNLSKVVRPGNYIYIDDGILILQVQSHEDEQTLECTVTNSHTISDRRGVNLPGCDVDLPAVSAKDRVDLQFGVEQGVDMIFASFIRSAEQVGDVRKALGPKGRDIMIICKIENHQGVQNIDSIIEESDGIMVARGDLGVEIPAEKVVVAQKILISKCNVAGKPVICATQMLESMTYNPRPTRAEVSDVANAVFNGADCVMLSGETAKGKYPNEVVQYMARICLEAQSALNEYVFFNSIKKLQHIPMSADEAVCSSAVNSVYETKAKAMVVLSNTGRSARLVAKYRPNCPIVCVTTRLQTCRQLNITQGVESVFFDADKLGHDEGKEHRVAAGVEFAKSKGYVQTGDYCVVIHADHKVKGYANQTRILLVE
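Purified LmPK (0.1 nM) converted ADP (0.1 mM) to ATP with PEP (0.5 mM) in imidazole buffer pH 7.2 with KCl and MgCl2, 1 h at room temperature. ATP was read by Kinase-Glo luminescence; data normalized to uninhibited and no-enzyme controls.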
RE007 growth inh – less growth of the S. pombe RE007 Vpr strain; 360,000 compounds, 0.21% hits; Potency, µM (highest dose often 92.2 µM), without a hit: at the highest dose activity change, negative = less growth, hits mostly inhibitors; S. pombe RE007 Vpr strain, BacTiter-Glo ATP luminescence, 24 h; AID 651644; active = well fitted falling curve with a large enough effect; inconclusive = small, poorly fitted or top-dose-only effect; inactive = no such curve, though single readings can be large or run the other way; note: potency is the fitted concentration of half-maximal effect; % is set by controls: 0 for no effect and ±100 for the full control effect; nearly all actives have a fitted effect of over 50% in size
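Fission yeast RE007 carrying one integrated HIV-1 vpr copy, seeded at OD 0.01 in PMG+AL medium with 23 nL pinned compound. Grown 24 h at 30 degrees; viability read by BacTiter-Glo luminescence after 5 min.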
Shiga inhibitor – Shiga toxin inhibition | Vero cells, Shiga toxin protein synthesis inhibition reporter | inhibition, % at 38.7 µM | 290,000 compounds, 9.2% hits; in the data active = inhibition mostly above about 28%, no sharp cut-off; inactive = mostly below about 43%; note: 0% is about no effect
Giardia FBPA inh – inhibitors of Giardia lamblia fructose-1,6-bisphosphate aldolase; Potency, µM (top dose mostly 59.6 µM), inactives show at the highest dose activity, negative = inhibition, hits mostly inhibitors; 290,000 compounds, 0.71% hits; AID 2451; A8B2U2; purified Giardia FBPA; note: potency is the fitted concentration of half-maximal effect; % is set by controls: 0 for no effect and ±100 for the full control effect; nearly all actives have a fitted effect of over 55% in size
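40 nM FBPA preincubated 10 min at RT with compound (up to 57.5 uM final), then substrate plus GAPDH/TPI/NAD/arsenate coupling and diaphorase/resazurin added. Fluorescence read after 20 min at RT, 525/598 nm.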
CHX counter – counter-screen for Shiga toxin inhibitors: cycloheximide protein synthesis inhibition | 300,000 compounds, 12% hits | AID 2314 | max response, % | cell reporter, cycloheximide protein synthesis inhibition counterscreen; in the data active = max response mostly above about 13%, no sharp cut-off; inactive = mostly below about 14%; note: read at 38.3 µM for the half of the compounds with a filed dose; 0% is about no effect
TbPYK inhibitor – blocks Trypanosoma brucei pyruvate kinase | TbPYK enzyme, Kinase-Glo Plus ATP luminescence, 45 min | Q57TT1 | Potency, µM (top dose mostly 76.8 µM), inactives show at the highest dose activity, negative = inhibition, usual class: inhibitors | 410,000 compounds, 0.12% hits; note: potency is the fitted concentration of half-maximal effect; % is set by controls: 0 for no effect and ±100 for the full control effect; nearly all actives have a fitted effect of over 50% in size
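Luminescence from Kinase-Glo Plus, added after a 45-minute room-temperature reaction, served as the end-point read-out. The enzyme and substrate were preincubated with compound before ADP (130 uM final) initiated turnover. Concentration-effect curves came from normalized qHTS data.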
* marks the source's active call; other numbers are inactive results. Unless noted, calls come from the whole dose curve; as a rule, active = well fitted curve in the direction sought with a large enough effect; inconclusive = small, poorly fitted or top-dose-only effect, or another doubt; inactive = no such curve, though single readings can be large; an effect the other way counts as inactive or inconclusive.

Screening COc1cccc(NC(=O)C2COc3ccccc3O2)c1 (centres undefined) returned LmPK inhibitor 9.9%, RE007 growth inh -9.0%, Giardia FBPA inh 12.0%, CHX counter 59.7* and TbPYK inhibitor -7.3%.
`COc1ccc(-c2n[nH]c(=S)n2-c2ccccc2C)cc1` gave LmPK inhibitor 28.2µM*, RE007 growth inh -4.8%, Shiga inhibitor 1.3, Giardia FBPA inh 24.0%, CHX counter -1.2 and TbPYK inhibitor inconclusive.
O=C(N1CCOCC1)N1CCN(c2nc(-c3ccc(F)cc3)cs2)CC1 was read as LmPK inhibitor 0.1%, RE007 growth inh -11.6%, Shiga inhibitor -3.4, Giardia FBPA inh -0.5%, CHX counter 10.2 and TbPYK inhibitor 7.3%.
`Cc1cc(C)cc(N2C(=O)NC(=O)/C(=C\C=C\c3ccco3)C2=O)c1` gave LmPK inhibitor 1.8%, RE007 growth inh 36.3%, Shiga inhibitor 48.7*, Giardia FBPA inh 0.0%, CHX counter 13.1 and TbPYK inhibitor -22.4%.
Screening CCOc1ccccc1NC(=O)n1ncc2c(C)cccc21 returned LmPK inhibitor -1.7%, RE007 growth inh -1.9%, Shiga inhibitor 11.1, Giardia FBPA inh -3.5%, CHX counter 4.5 and TbPYK inhibitor 0.5%.
O=C(N/N=C\c1cc2c(cc1Cl)OCO2)c1cccnc1 was read as LmPK inhibitor -4.3%, RE007 growth inh 5.3%, Shiga inhibitor 11.5, Giardia FBPA inh 1.0%, CHX counter 10.3 and TbPYK inhibitor 0.0%.
For COc1ccc(OCc2cc(C(=O)N3CCCC(CO)C3)no2)c2ccccc12 (centres undefined) the results were LmPK inhibitor -7.2%, RE007 growth inh 4.4%, Shiga inhibitor 84.1*, CHX counter 44.3* and TbPYK inhibitor 1.0%.
Screening CC(C)N(Cc1ccccc1)C(=O)CN1C(=O)CSc2ccc(S(=O)(=O)N3CCCC3)cc21 returned TbPYK inhibitor -2.2%.
For N/C(CS(=O)(=O)c1ccccn1)=N\OC(=O)c1ccccc1Cl the results were LmPK inhibitor 0.9%, RE007 growth inh -7.8%, Shiga inhibitor 57.5*, Giardia FBPA inh -8.8%, CHX counter 39.6* and TbPYK inhibitor 1.4%.
For C/C(=N\NC(=O)c1sccc1C)c1ccncc1 the results were LmPK inhibitor -3.8%, RE007 growth inh -8.3%, Shiga inhibitor 109.1*, CHX counter 43.9* and TbPYK inhibitor -2.3%.
`C(=N\Nc1ccccn1)/c1ccc2c(c1)OCCO2` gave LmPK inhibitor -17.5%, RE007 growth inh -17.8%, Shiga inhibitor 32.6*, Giardia FBPA inh 0.8%, CHX counter 35.2* and TbPYK inhibitor -1.1%.
Screening Cc1nnc(NC(=O)c2nc(S(=O)(=O)Cc3ccccc3C)ncc2Cl)s1 returned LmPK inhibitor 0.9%, RE007 growth inh -20.1%, Shiga inhibitor 51.5*, Giardia FBPA inh inconclusive, CHX counter 43.6* and TbPYK inhibitor 0.4%.
CC1=C(c2ccc(F)cc2)S(=O)(=O)N=C1N1CCC(C(=O)NCCc2ccco2)CC1 was read as TbPYK inhibitor 1.9%.
`c1ccc(-c2nccc(-c3ccco3)n2)nc1` gave LmPK inhibitor -5.8%, RE007 growth inh inconclusive, Shiga inhibitor 41.8*, Giardia FBPA inh -16.4%, CHX counter 22.3 and TbPYK inhibitor -0.7%.
`COc1ccccc1OCc1cc(C(=O)N2CCCC(OCc3cccnc3)C2)no1` (centres undefined) gave LmPK inhibitor 1.6%, RE007 growth inh -16.7%, Shiga inhibitor 95.5*, Giardia FBPA inh -1.9%, CHX counter 58.3* and TbPYK inhibitor -0.5%.
For O=C(O)c1ccc(N/N=C/c2ccc3c(c2)OCO3)cc1 the results were LmPK inhibitor 10µM*, RE007 growth inh inconclusive, Shiga inhibitor -41.0, Giardia FBPA inh 16.2%, CHX counter -10.6 and TbPYK inhibitor inconclusive.
`CCCOC(=O)c1ccc(NC(=O)c2cnccn2)cc1` gave LmPK inhibitor -9.9%, RE007 growth inh -0.6%, Shiga inhibitor 50.8*, Giardia FBPA inh 2.8%, CHX counter 26.0* and TbPYK inhibitor -4.0%.
O=C(Nc1ccccn1)C12CC3CC(C1)CC(C(=O)Nc1ccccn1)(C3)C2 was read as LmPK inhibitor -1.2%, RE007 growth inh 0.8%, Shiga inhibitor 16.0, Giardia FBPA inh 0.6%, CHX counter -3.2 and TbPYK inhibitor 6.5%.
